According to PubChem BioAssay AID1159580 (chemical genetic matrix, 2015):
Several values for one entry are separate records, joined by “and”; a condition that tells them apart may be missing. Identical values can stand only once. The whole screen tested about 5,500 compounds, of which about 2,000 (36%) were called active. Inconclusive results (about 18%) are left out. Cut-off read from the data, not from the text of the source: active = normalized growth mostly below about 0.91 (no sharp cut-off); inconclusive = no clear call, values can overlap the other calls; inactive = mostly above about 0.92. The list shows a part of the results.

Assay: chemical genetic growth profiling, strain panel (AID 1159580);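 note: tested at 20 µM; growth read once vehicle control cultures reached saturation at 30 °C; 1 = growth at the plate median or of vehicle wells; lower values mean less growth of the strain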
Settings: S. cerevisiae deletion strains, growth OD

Measured: normalized growth

CC(=O)OCC(=O)[C@@]1(O)[C@H](OC(C)=O)CC2C3CCC4=CC(=O)C=C[C@]4(C)[C@@]3(F)[C@@H](O)C[C@@]21C (some centres not stated)
inactive: locus YAL013W, strain DEP1, stronger effect = lower value 0.993 | locus YAL021C, strain ccr4, stronger effect = lower value 0.982 | locus YAL026C, strain drs2, stronger effect = lower value 0.959 | locus YAL030W, strain snc1, stronger effect = lower value 0.995 | locus YBL061C, strain skt5, stronger effect = lower value 1 | locus YBR009C, strain hhf1, stronger effect = lower value 0.923 | locus YBR021W, strain FUR4, stronger effect = lower value 0.986 | locus YBR023C, strain chs3, stronger effect = lower value 0.981 | locus YBR171W, strain sec66, stronger effect = lower value 0.985 | locus YBR229C, strain ROT2, stronger effect = lower value 0.951 | locus YBR231C, strain swc5, stronger effect = lower value 1.01 | locus YBR279W, strain paf1, stronger effect = lower value 0.987 | locus YCL011C, strain gbp2, stronger effect = lower value 0.947 | locus YCL016C, strain dcc1, stronger effect = lower value 0.965 | locus YCL029C, strain bik1, stronger effect = lower value 0.99 | locus YCL069W, strain vba3, stronger effect = lower value 0.983 | locus YCR088W, strain abp1, stronger effect = lower value 0.987 | locus YDL005C, strain med2, stronger effect = lower value 0.993 | locus YDL035C, strain GPR1, stronger effect = lower value 0.973 | locus YDL040C, strain nat1, stronger effect = lower value 1 | locus YDL074C, strain BRE1, stronger effect = lower value 0.947 | locus YDL101C, strain DUN1, stronger effect = lower value 0.98 | locus YDL134C, strain PPH21, stronger effect = lower value 0.994 | locus YDL185W, strain tfp1, stronger effect = lower value 0.99 | locus YDL192W, strain arf1, stronger effect = lower value 0.997 | locus YDR001C, strain nth1, stronger effect = lower value 0.959 | locus YDR069C, strain doa4, stronger effect = lower value 1.01 | locus YDR101C, strain arx1, stronger effect = lower value 1.01 | locus YDR137W, strain rgp1, stronger effect = lower value 0.98 | locus YDR159W, strain sac3, stronger effect = lower value 0.923 | locus YDR162C, strain NBP2, stronger effect = lower value 0.988 | locus YDR195W, strain ref2 1.03 | locus YDR297W, strain sur2, stronger effect = lower value 0.987 | locus YDR318W, strain mcm21, stronger effect = lower value 0.994 | locus YDR334W, strain swr1, stronger effect = lower value 0.982 | locus YDR335W, strain msn5, stronger effect = lower value 0.983 | locus YDR388W, stronger effect = lower value 1 | locus YDR392W, strain spt3, stronger effect = lower value 0.913 | locus YDR502C, strain sam2, stronger effect = lower value 1 | locus YEL003W, strain gim4, stronger effect = lower value 0.992 | locus YEL037C, strain rad23, stronger effect = lower value 0.983 | locus YEL061C, strain CIN8 (second series), stronger effect = lower value 0.973 | locus YEL061C, strain CIN8, stronger effect = lower value 0.991 | locus YER015W, strain faa2, stronger effect = lower value 1 | locus YER016W, strain bim1, stronger effect = lower value 0.961 | locus YER110C, stronger effect = lower value 0.974 | locus YER111C, strain swi4, stronger effect = lower value 0.976 | locus YER155C, strain BEM2 (second series), stronger effect = lower value 1.04 | locus YER155C, strain BEM2, stronger effect = lower value 0.998 | locus YER167W, strain BCK2, stronger effect = lower value 0.991 | locus YFR010W, strain ubp6, stronger effect = lower value 0.983 | locus YGL078C, strain dbp3, stronger effect = lower value 0.995 | locus YGL086W, strain mad1, stronger effect = lower value 0.99 | locus YGL167C, strain pmr1, stronger effect = lower value 0.998 | locus YGL173C, strain kem1, stronger effect = lower value 1.01 | locus YGL227W, strain vid30, stronger effect = lower value 0.979 | locus YGL240W, strain doc1, stronger effect = lower value 1.02 | locus YGL248W, strain PDE1, stronger effect = lower value 0.975 | locus YGL253W, strain hxk2, stronger effect = lower value 0.964 | locus YGR135W, strain pre9, stronger effect = lower value 0.997 | locus YGR252W, strain gcn5, stronger effect = lower value 0.967 | locus YHR013C, strain ard1, stronger effect = lower value 0.948 | locus YHR027C, strain rpn1, stronger effect = lower value 0.966 | locus YHR030C, strain SLT2, stronger effect = lower value 0.995 and 0.971 | locus YHR079C, strain IRE1 (second series), stronger effect = lower value 1.01 | locus YHR079C, strain IRE1, stronger effect = lower value 0.964 | locus YHR094C, strain hxt1, stronger effect = lower value 1.01 | locus YHR129C, strain ARP1, stronger effect = lower value 0.977 | locus YHR142W, strain chs7, stronger effect = lower value 0.957 | locus YHR200W, strain rpn10, stronger effect = lower value 0.997 | locus YIL066C, strain RNR3, stronger effect = lower value 0.981 | locus YIL073C, strain SPO22, stronger effect = lower value 1.02 | locus YIL125W, strain kgd1, stronger effect = lower value 0.996 | locus YIR030C, strain dcg1, stronger effect = lower value 0.989 | locus YJL092W, strain hpr5, stronger effect = lower value 0.991 | locus YJL095W, strain BCK1 (second series), stronger effect = lower value 0.986 | locus YJL095W, strain BCK1, stronger effect = lower value 0.945 and 0.981 | locus YJL115W, strain asf1, stronger effect = lower value 0.972 | locus YJL129C, strain trk1, stronger effect = lower value 0.988 | locus YJL134W, strain LCB3, stronger effect = lower value 0.993 | locus YJL154C, strain vps35, stronger effect = lower value 0.986 | locus YJL164C, strain tpk1, stronger effect = lower value 0.974 | locus YJL166W, strain qcr8, stronger effect = lower value 1.04 | locus YJL168C, strain set2, stronger effect = lower value 0.999 | locus YJL187C, strain SWE1 (second series), stronger effect = lower value 0.975 | locus YJL187C, strain SWE1, stronger effect = lower value 0.984 | locus YJR043C, strain POL32, stronger effect = lower value 0.992
